HSF1 activator = increases HSF-1 driven luciferase reporter signal | NIH3T3-HGL HSF-1 luciferase reporter, MG132, 8 h; 100% = twice DMSO control signal | activation, % at 9 µM | 1.7% of 300,000 active | AID 504408;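 active means mean replicate activation of at least 50% with a set share of replicates each reaching 50%; inconclusive means only one of those two conditions met; inactive means mean below 50% and too few replicates reaching it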;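 further: 0% = median of the neutral control wells and 100% = twice that signal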
esBAF inh = blocks esBAF chromatin remodeling in mouse ES cells | Bmi1-luciferase knock-in reporter, 24 h; 100% = twice the neutral-well signal | reporter increase, % at 12.5 µM | 2% of 350,000 active; in the data active means activation above about 40%; inconclusive means no clear call, values can overlap the other calls;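 further: 0% = median of the plate's neutral control wells and 100% = double that signal; a rise in the Bmi1 reporter signal indicates esBAF inhibition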
Vif inh = blocks HIV Vif function; 0.35% of 340,000 active; AID 602346; inhibition, % at 7.49 µM; HEK293T cells, Vif self-association by quenched fluorescence, imaging, 24 h; in the data active means inhibition above about 50%, passing the limit was not always enough; inconclusive means no clear call, values can overlap the other calls; inactive means below about 31%
HSF1 inhib = HSF1 inhibition; activity change, negative = inhibition, % at 7.5 µM (by protocol); 0.77% of 300,000 active; AID 2098; NIH3T3-HGL HSE-luciferase, MG132-induced, luminescence 8 h; hits give low values;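 active means more than half of replicate wells show activity change below -50%, luminescence cut by over half; inconclusive means some wells, but at most half, below -50%; inactive means no replicate well below -50%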;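 further: luciferase reports HSF-1 transcriptional activity via heat shock element; 0% = median of DMSO wells and -100% = zero luminescence signal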
Starred values were filed as active, the others as inactive. Most compounds without a hit are left out; they make up all but 3.4% or so of the library.

Screening Fc1ccccc1N=C1NN=C(c2ccccc2)CS1 returned HSF1 activator -24.0, esBAF inh 52.9*, Vif inh -11.7 and HSF1 inhib -20.3.
For COc1ccc(S(=O)(=O)Nc2ccc3c(c2)CC(=O)N([C@@H](C)CO)C[C@@H](C)[C@@H](CN(C)S(C)(=O)=O)O3)cc1 the results were esBAF inh 5.9.
For O=C(CNCc1ccccc1Cl)Nc1ccc2c(c1)OCCO2 the results were HSF1 activator 40.8, esBAF inh 52.5* and HSF1 inhib 21.1.
CCNC(=O)C[C@H]1CC[C@H](NS(=O)(=O)c2ccc(C)cc2)[C@@H](CO)O1 was read as esBAF inh -5.9.
Screening CN1C(=O)c2cc(NC(=O)C3CCOCC3)ccc2OC[C@H]2O[C@H](CC(=O)NCC3CC3)CC[C@@H]21 returned esBAF inh -4.4.
`COc1cccc(CNC(=O)C[C@@H]2CC[C@@H]3[C@@H](COc4ccc(NS(=O)(=O)c5ccccc5F)cc4C(=O)N3C)O2)c1` gave esBAF inh 5.4.
`CCN(CC)S(=O)(=O)c1ccc2c(c1)nc(SCC(=O)NC1CC1)n2-c1ccccc1OC` gave HSF1 activator 56.2*, esBAF inh 7.0, Vif inh -19.1 and HSF1 inhib 15.7.
For Cc1ccc(NC(=O)c2cc(C)n(-c3cccc(C)c3)c2C)cc1 the results were HSF1 activator -74.7, Vif inh -5.2 and HSF1 inhib -70.3*.
`C/C(Cc1ccccc1)=N\NC(=O)CNC(=O)Cc1ccc(Cl)cc1` gave HSF1 activator -62.7, Vif inh -9.6 and HSF1 inhib -53.3*.
Screening Cc1cc2occ(CC(=O)NCc3cccs3)c2cc1C(C)C returned HSF1 activator 62.1*, Vif inh -6.1 and HSF1 inhib 11.7.
Screening O=C(N[C@@H]1CC[C@@H](CCNC(=O)C2CCC2)O[C@@H]1CO)c1ccccn1 returned esBAF inh -2.4.
Screening Cn1ncc(Cl)c1C(=O)N1CCOCC1 returned HSF1 activator 15.4, esBAF inh -5.6, Vif inh -2.9 and HSF1 inhib -6.3.
Screening CCOc1ccccc1NC(=S)NCc1ccco1 returned HSF1 activator 51.5*, esBAF inh -6.0, Vif inh 8.2 and HSF1 inhib 19.7.
For COc1cccc(C(=O)CSc2nnc(-c3cccs3)o2)c1 the results were HSF1 activator 18.7, esBAF inh -0.1, Vif inh -4.6 and HSF1 inhib 5.7.
`CCc1sc(C(=O)Nc2cccnc2)cc1Br` gave HSF1 activator 35.9, esBAF inh 50.3*, Vif inh -5.0 and HSF1 inhib 22.6.
Screening O=C(Cc1cccnc1)N[C@H]1CC[C@@H](CCn2cc(Cc3ccccc3)nn2)O[C@H]1CO returned esBAF inh 0.9.
Screening CC(C)c1ccc(NC(=O)COc2ccccc2)cc1 returned HSF1 activator 12.5, esBAF inh 79.3*, Vif inh -0.7 and HSF1 inhib 7.1.
Screening COc1ccccc1OCCCC(=O)NCc1ccco1 returned HSF1 activator -0.3, Vif inh 59.1* and HSF1 inhib -0.6.
For C[C@@H]1CN([C@@H](C)CO)C(=O)Cc2cc(NC(=O)Cn3cnnn3)ccc2O[C@@H]1CN(C)CC1CC1 the results were esBAF inh -0.3.
`Cc1ccc(NC(=S)c2nc3ccccc3[nH]2)c(C)c1` gave HSF1 activator 72.2*, Vif inh 1.4 and HSF1 inhib 25.8.
`COc1ccc(Nc2nc(N)c([N+](=O)[O-])c(N3CCCC3)n2)cc1` gave HSF1 activator 24.6, esBAF inh 3.7, Vif inh -5.3 and HSF1 inhib -2.1.
`O=C(Nc1cnn(Cc2ccc(F)cc2)c1)C(c1ccccc1)c1ccccc1` gave HSF1 activator 41.5, esBAF inh 3.5, Vif inh -10.6 and HSF1 inhib 12.8.
`O=C(Nc1ccccc1C(=O)O)c1cccc(C(=O)Nc2ccccc2C(=O)O)c1` gave HSF1 activator -19.3, esBAF inh 4.1, Vif inh 110.1* and HSF1 inhib -14.1.
For COc1ccc(/C=C/C(=O)Nc2ccccc2C(=O)O)cc1 the results were HSF1 activator -43.0, esBAF inh -19.8, Vif inh 2.9 and HSF1 inhib -39.5.
For O=C(NCCC1=CCCCC1)c1cc(COc2c(F)cccc2F)on1 the results were HSF1 activator 7.4, esBAF inh 13.8, Vif inh -4.6 and HSF1 inhib 0.5.
`O=C(C[C@@H]1CC[C@@H]2[C@H](COC[C@@H](O)CN2C(=O)c2cccnc2)O1)NCc1ccc(Cl)cc1` gave esBAF inh 1.0.
`Cc1cccc(/C=C/C(=O)c2ccc([N+](=O)[O-])o2)c1` gave HSF1 activator inconclusive, esBAF inh -13.4, Vif inh 62.4* and HSF1 inhib 31.4.
For O=C1C(=O)c2cccnc2-c2ncccc21 the results were Vif inh 78.0*.
Screening O=C(/C=C/c1ccco1)NC(=S)Nc1nc(-c2ccc3ccccc3c2)cs1 returned HSF1 activator 135.9*, Vif inh -0.9 and HSF1 inhib 94.2.
Screening Oc1ccccc1Cc1c(O)ccc2ccccc12 returned HSF1 activator 100.9*, esBAF inh 5.7, Vif inh -4.6 and HSF1 inhib 64.4.
COc1ccc(OC)c(NC(=O)C2CCCN(S(=O)(=O)c3c(C)nn(C)c3C)C2)c1 (centres undefined) was read as HSF1 activator -78.4, esBAF inh 6.6, Vif inh -3.6 and HSF1 inhib -71.6*.
For CN(c1ccccc1)c1nc2ccsc2c(=O)s1 the results were HSF1 activator 17.3, esBAF inh 46.6*, Vif inh 6.6 and HSF1 inhib 11.1.
Screening Cc1cc(=O)oc2cc(NC(=O)CCOc3ccccc3)ccc12 returned HSF1 activator 29.7, esBAF inh 16.4, Vif inh 2.6 and HSF1 inhib 0.7.
`CCOC(=O)N1CCC(NC(=O)C2CCN(C(=O)c3cc4oc(C)cc4n3Cc3c(F)cccc3Cl)CC2)CC1` gave HSF1 activator 7.5, Vif inh -16.0 and HSF1 inhib -3.3.
For CCOC(=O)N1CCN(c2nc(C)c3c(n2)CCCC3=O)CC1 the results were HSF1 activator -77.2, esBAF inh 21.2, Vif inh 1.0 and HSF1 inhib -69.5*.
`CNC(=O)NC(=O)C(C)OC(=O)c1c2c(nc3ccccc13)/C(=C/c1cccs1)CC2` (centres undefined) gave HSF1 activator 60.2*, Vif inh -23.7 and HSF1 inhib 21.4.
For C[C@@H]1CN([C@H](C)CO)C(=O)c2cc(NC(=O)NC3CCCCC3)ccc2O[C@@H](C)CCCCO[C@@H]1CN(C)C(=O)NC1CCCCC1 the results were esBAF inh 0.7.
CCOC(=O)c1c(C)n(C)c2ccc(OCC(O)CN3CCN(C)CC3)cc12 (centres undefined) was read as HSF1 activator 1.0, esBAF inh 4.8, Vif inh 15.5 and HSF1 inhib 1.0.
`O=C(Nc1ccccc1)c1nc2ccccc2s1` gave HSF1 activator 58.6*, esBAF inh 12.2, Vif inh -8.7 and HSF1 inhib 23.8.
